What all share (assay): DAPPL (digital affinity profiling via proximity ligation, sequencing); 10 mM Tris-HCl pH 7.5, 50 mM NaCl, 1 mM DTT, 4% glycerol, room temperature, 30 min; GST-TFs on glutathione beads, 16-mer random dsDNA library, 0.1% formaldehyde crosslink after washing; high values mean tight binding
The target of one assay is T1, FEV (Homo sapiens, UniProt Q99581 1-238).
T1 sequence: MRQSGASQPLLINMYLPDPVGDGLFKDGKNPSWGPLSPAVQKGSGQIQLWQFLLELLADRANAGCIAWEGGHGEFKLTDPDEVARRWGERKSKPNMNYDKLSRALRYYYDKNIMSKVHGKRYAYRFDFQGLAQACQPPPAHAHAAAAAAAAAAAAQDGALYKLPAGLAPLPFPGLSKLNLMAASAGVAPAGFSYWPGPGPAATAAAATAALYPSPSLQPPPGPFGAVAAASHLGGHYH
Particulars: protein: recombinant; tags: N-terminal GST; dsDNA, one strand shown. Put shortly: (§1)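 After expression in yeast as GST fusions, human transcription factors were bound to glutathione beads, DNA-barcoded and mixed with a tag-only sample. The pools were incubated with 200 nmole of a 16-mer random double-stranded DNA library in Tris/NaCl/DTT/glycerol buffer (30 min, room temperature), washed and crosslinked with 0.1% formaldehyde. Proximity ligation with BsaI/T4 ligase ran for 1 h at 37 °C, before PCR amplification and sequencing on an Illumina NextSeq500. Binding signal is a hexamer's read frequency for a factor divided by its frequency for the tag-only sample.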

In a further assay the target is ETV5 (Homo sapiens, UniProt P41161 1-510). The note with it: protein: recombinant; tags: N-terminal GST; dsDNA, one strand shown. In a few lines:
as §1

In the next assay the target is HSF1 (Homo sapiens, UniProt Q00613 1-529). The note with it: protein: recombinant; tags: N-terminal GST; chain copies: 3; dsDNA, one strand shown. In a few lines: as §1
Another assay addresses T2, SPIC (Homo sapiens, UniProt Q8N5J4 1-248).
T2 sequence: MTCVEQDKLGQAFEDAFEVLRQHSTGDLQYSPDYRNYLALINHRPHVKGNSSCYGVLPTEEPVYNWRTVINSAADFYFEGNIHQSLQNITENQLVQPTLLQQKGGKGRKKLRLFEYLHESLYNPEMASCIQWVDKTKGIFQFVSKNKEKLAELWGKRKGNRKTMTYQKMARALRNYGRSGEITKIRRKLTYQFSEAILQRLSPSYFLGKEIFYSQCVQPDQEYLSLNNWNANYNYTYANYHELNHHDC
Particulars: protein: recombinant; tags: N-terminal GST; dsDNA, one strand shown. In a few lines:
as §1

For the next assay, the target named is ELF4 (Homo sapiens, UniProt Q99607 1-663). Particulars: protein: recombinant; tags: N-terminal GST; dsDNA, one strand shown. In a few lines: as §1
The target of a further assay is T3, ELK4 (Homo sapiens, UniProt P28324-2 1-405).
T3 sequence: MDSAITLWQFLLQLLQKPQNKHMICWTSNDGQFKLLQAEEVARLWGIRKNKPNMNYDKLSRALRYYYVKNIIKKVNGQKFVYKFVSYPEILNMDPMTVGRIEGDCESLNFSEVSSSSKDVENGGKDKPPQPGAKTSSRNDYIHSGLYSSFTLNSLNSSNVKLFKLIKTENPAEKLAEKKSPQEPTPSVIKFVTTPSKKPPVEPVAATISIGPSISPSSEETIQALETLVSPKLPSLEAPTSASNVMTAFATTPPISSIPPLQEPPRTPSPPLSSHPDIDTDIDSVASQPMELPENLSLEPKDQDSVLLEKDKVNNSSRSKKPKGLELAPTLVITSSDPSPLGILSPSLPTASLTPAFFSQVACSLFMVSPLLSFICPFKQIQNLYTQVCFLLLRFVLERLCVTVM
The note with it: protein: recombinant; tags: N-terminal GST; dsDNA, one strand shown. Put shortly: as §1

A further assay addresses T4, ETV2 (Homo sapiens, UniProt O00321 1-342).
T4 sequence: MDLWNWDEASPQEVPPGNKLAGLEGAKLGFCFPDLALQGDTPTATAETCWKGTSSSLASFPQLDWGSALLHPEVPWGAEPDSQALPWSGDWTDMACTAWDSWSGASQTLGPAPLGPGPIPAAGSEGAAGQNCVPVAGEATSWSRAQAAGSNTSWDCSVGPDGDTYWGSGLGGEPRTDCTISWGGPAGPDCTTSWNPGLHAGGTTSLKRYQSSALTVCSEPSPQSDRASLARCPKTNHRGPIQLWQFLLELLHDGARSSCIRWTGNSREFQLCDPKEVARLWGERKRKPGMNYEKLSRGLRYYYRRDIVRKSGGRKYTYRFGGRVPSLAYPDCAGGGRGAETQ
The note with it: protein: recombinant; tags: N-terminal GST; dsDNA, one strand shown. In a few lines: as §1

Another assay deals with T5, ELF3 (Homo sapiens, UniProt P78545 1-371).
T5 sequence: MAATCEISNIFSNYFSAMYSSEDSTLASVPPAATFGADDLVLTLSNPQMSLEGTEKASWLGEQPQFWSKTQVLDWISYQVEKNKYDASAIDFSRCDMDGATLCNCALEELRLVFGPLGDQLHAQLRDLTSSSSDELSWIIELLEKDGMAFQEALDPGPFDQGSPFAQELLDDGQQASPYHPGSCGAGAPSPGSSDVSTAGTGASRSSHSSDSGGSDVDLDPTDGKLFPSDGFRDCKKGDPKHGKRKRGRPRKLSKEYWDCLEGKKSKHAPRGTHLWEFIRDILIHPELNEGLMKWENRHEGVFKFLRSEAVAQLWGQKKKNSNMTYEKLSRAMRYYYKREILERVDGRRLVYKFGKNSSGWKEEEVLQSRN
Particulars: protein: recombinant; tags: N-terminal GST; dsDNA, one strand shown. Put shortly: as §1

For a further assay, the target named is CRX (Homo sapiens, UniProt O43186 1-299). Particulars: protein: recombinant; tags: N-terminal GST; dsDNA, one strand shown. Put shortly:
as §1

The next assay concerns the target ETV1 (Homo sapiens, UniProt P50549 1-477). The note with it: protein: recombinant; tags: N-terminal GST; dsDNA, one strand shown. Put shortly: as §1

Sequence of ETV5 (P41161 whole entry): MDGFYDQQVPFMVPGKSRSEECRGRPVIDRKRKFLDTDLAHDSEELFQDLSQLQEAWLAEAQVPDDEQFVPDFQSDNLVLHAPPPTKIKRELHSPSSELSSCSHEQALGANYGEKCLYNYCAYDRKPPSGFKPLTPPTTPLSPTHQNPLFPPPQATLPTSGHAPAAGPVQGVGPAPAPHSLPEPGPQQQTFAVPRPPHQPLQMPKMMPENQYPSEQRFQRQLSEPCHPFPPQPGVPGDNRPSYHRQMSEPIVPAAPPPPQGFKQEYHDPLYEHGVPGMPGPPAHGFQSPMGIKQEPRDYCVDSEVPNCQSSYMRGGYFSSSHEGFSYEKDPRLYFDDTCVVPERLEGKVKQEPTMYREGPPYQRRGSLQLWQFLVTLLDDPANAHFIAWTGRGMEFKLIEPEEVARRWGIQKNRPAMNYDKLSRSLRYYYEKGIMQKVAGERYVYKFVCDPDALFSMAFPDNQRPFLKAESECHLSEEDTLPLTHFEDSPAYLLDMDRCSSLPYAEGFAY
Sequence of ETV1 (P50549 whole entry): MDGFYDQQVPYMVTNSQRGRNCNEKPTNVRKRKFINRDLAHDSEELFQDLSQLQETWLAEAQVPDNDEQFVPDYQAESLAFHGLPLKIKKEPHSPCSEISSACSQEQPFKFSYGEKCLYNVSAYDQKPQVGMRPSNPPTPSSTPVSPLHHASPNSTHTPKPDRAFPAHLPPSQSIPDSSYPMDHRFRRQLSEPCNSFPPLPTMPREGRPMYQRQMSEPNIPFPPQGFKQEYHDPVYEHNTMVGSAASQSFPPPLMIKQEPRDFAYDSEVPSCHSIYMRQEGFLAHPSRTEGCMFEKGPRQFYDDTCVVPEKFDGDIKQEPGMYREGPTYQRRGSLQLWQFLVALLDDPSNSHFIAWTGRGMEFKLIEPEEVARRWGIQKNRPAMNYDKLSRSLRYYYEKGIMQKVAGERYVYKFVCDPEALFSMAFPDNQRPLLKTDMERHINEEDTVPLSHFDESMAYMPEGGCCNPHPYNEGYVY
Sequence of ELF4 (Q99607 whole entry): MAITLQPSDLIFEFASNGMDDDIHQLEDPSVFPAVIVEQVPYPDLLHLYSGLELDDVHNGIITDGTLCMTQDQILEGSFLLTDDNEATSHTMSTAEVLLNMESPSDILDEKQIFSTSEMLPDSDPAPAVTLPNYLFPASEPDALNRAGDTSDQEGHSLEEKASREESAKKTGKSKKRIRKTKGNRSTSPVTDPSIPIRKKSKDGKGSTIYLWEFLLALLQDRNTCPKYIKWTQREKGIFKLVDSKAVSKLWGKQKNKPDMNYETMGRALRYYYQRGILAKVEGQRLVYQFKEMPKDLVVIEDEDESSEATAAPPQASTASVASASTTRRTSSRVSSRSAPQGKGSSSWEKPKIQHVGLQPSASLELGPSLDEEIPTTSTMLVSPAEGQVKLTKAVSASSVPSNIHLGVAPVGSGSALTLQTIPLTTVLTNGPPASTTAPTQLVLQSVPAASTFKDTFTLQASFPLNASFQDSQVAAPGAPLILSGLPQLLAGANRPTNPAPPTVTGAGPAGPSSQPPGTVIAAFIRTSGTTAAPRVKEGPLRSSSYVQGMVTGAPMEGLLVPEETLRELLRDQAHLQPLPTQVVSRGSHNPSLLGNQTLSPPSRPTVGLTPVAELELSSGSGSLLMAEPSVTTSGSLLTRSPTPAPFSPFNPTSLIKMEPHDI
Sequence of CRX (O43186 whole entry): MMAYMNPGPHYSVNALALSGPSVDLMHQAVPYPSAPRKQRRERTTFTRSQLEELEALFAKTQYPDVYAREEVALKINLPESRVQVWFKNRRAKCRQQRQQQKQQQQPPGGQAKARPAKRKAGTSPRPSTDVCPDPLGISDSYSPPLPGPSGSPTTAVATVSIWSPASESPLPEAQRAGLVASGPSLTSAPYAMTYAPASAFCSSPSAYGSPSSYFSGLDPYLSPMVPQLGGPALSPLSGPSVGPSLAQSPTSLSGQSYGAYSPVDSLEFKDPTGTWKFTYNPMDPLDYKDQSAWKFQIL
Sequence of HSF1 (Q00613 whole entry): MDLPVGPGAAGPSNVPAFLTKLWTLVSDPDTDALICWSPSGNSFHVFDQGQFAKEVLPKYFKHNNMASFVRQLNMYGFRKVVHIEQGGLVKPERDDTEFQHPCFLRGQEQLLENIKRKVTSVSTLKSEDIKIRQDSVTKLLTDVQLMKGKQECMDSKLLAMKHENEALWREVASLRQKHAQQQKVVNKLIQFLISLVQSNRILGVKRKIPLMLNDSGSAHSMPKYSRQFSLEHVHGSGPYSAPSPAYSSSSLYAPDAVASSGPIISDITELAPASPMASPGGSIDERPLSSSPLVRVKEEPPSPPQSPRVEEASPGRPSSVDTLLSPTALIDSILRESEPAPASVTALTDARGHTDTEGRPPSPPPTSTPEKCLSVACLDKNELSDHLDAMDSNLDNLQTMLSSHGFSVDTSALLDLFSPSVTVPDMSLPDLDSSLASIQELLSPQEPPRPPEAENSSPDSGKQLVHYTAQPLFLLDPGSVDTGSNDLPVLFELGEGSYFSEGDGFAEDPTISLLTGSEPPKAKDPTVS

With CTGGCT, the binding signal with FEV is 1.16 fold enrichment (6-mer frequency, TF over GST control); with ETV5, 1.13 fold enrichment (6-mer frequency, TF over GST control); in the assay with HSF1 it was 1.27 fold enrichment (6-mer frequency, TF over GST control); in the assay with SPIC, 1.13 fold enrichment (6-mer frequency, TF over GST control); in the assay with ELF4 it was 1.18 fold enrichment (6-mer frequency, TF over GST control); in the assay with ELK4, 1.42 fold enrichment (6-mer frequency, TF over GST control). Moreover, the binding signal in the assay with ETV2 is 1.5 fold enrichment (6-mer frequency, TF over GST control); with ELF3, 1.19 fold enrichment (6-mer frequency, TF over GST control); in the assay with CRX, 1.21 fold enrichment (6-mer frequency, TF over GST control); with ETV1, 1.1 fold enrichment (6-mer frequency, TF over GST control).

ACTTAT: the binding signal with FEV was 1.34 fold enrichment (6-mer frequency, TF over GST control); in the assay with ETV5, 1.32 fold enrichment (6-mer frequency, TF over GST control); with HSF1, 1.73 fold enrichment (6-mer frequency, TF over GST control); in the assay with SPIC, 1.5 fold enrichment (6-mer frequency, TF over GST control); with ELF4 it was 1.35 fold enrichment (6-mer frequency, TF over GST control); with ELK4, 1.53 fold enrichment (6-mer frequency, TF over GST control). Moreover, the binding signal is 1.35 fold enrichment (6-mer frequency, TF over GST control) with ETV2; 1.27 fold enrichment (6-mer frequency, TF over GST control) in the assay with ELF3; 2.2 fold enrichment (6-mer frequency, TF over GST control) with CRX; 1.42 fold enrichment (6-mer frequency, TF over GST control) in the assay with ETV1.

Turning to ACTACG, the binding signal with FEV is 1.34 fold enrichment (6-mer frequency, TF over GST control); with ETV5, 1.27 fold enrichment (6-mer frequency, TF over GST control); with HSF1, 1.09 fold enrichment (6-mer frequency, TF over GST control); in the assay with SPIC, 1.12 fold enrichment (6-mer frequency, TF over GST control); with ELF4, 1.26 fold enrichment (6-mer frequency, TF over GST control); in the assay with ELK4 it was 1.32 fold enrichment (6-mer frequency, TF over GST control). Also, the binding signal with ETV2 is 1.33 fold enrichment (6-mer frequency, TF over GST control); with ELF3, 1.28 fold enrichment (6-mer frequency, TF over GST control); with CRX it was 1.08 fold enrichment (6-mer frequency, TF over GST control); with ETV1, 1.25 fold enrichment (6-mer frequency, TF over GST control).

Take TCAATA: the binding signal with FEV was 1.15 fold enrichment (6-mer frequency, TF over GST control); with ETV5, 1.21 fold enrichment (6-mer frequency, TF over GST control); in the assay with HSF1, 1.18 fold enrichment (6-mer frequency, TF over GST control); with SPIC it was 1.06 fold enrichment (6-mer frequency, TF over GST control); with ELF4, 1.17 fold enrichment (6-mer frequency, TF over GST control); with ELK4, 1.29 fold enrichment (6-mer frequency, TF over GST control). For the same sequence, the binding signal with ETV2 is 1.26 fold enrichment (6-mer frequency, TF over GST control); with ELF3, 1.23 fold enrichment (6-mer frequency, TF over GST control); with CRX, 1.34 fold enrichment (6-mer frequency, TF over GST control); in the assay with ETV1, 1.24 fold enrichment (6-mer frequency, TF over GST control).

Consider GATGAT, for which the binding signal is 1.18 fold enrichment (6-mer frequency, TF over GST control) with FEV; 1.31 fold enrichment (6-mer frequency, TF over GST control) in the assay with ETV5; 1.49 fold enrichment (6-mer frequency, TF over GST control) with HSF1; 1.23 fold enrichment (6-mer frequency, TF over GST control) in the assay with SPIC; 1.32 fold enrichment (6-mer frequency, TF over GST control) with ELF4; 1.26 fold enrichment (6-mer frequency, TF over GST control) with ELK4. For the same sequence, the binding signal with ETV2 is 1.33 fold enrichment (6-mer frequency, TF over GST control); in the assay with ELF3, 1.33 fold enrichment (6-mer frequency, TF over GST control); in the assay with CRX it was 1.68 fold enrichment (6-mer frequency, TF over GST control); in the assay with ETV1, 1.27 fold enrichment (6-mer frequency, TF over GST control).

In the case of AAGTCT, the binding signal with FEV is 1.07 fold enrichment (6-mer frequency, TF over GST control); in the assay with ETV5, 1.12 fold enrichment (6-mer frequency, TF over GST control); with HSF1 it was 1.25 fold enrichment (6-mer frequency, TF over GST control); with SPIC it was 1.04 fold enrichment (6-mer frequency, TF over GST control); in the assay with ELF4, 1.06 fold enrichment (6-mer frequency, TF over GST control); with ELK4, 1.13 fold enrichment (6-mer frequency, TF over GST control). The binding signal with ETV2 was 1.06 fold enrichment (6-mer frequency, TF over GST control); in the assay with ELF3, 1.13 fold enrichment (6-mer frequency, TF over GST control); with CRX, 1.28 fold enrichment (6-mer frequency, TF over GST control); in the assay with ETV1 it was 1.09 fold enrichment (6-mer frequency, TF over GST control).

For CCTCCT, the binding signal was 1.46 fold enrichment (6-mer frequency, TF over GST control) in the assay with FEV; 1.59 fold enrichment (6-mer frequency, TF over GST control) with ETV5; 1.3 fold enrichment (6-mer frequency, TF over GST control) with HSF1; 1.47 fold enrichment (6-mer frequency, TF over GST control) with SPIC; 1.66 fold enrichment (6-mer frequency, TF over GST control) in the assay with ELF4; 1.61 fold enrichment (6-mer frequency, TF over GST control) with ELK4. Also, the binding signal with ETV2 was 1.45 fold enrichment (6-mer frequency, TF over GST control); with ELF3, 1.2 fold enrichment (6-mer frequency, TF over GST control); with CRX it was 1.32 fold enrichment (6-mer frequency, TF over GST control); with ETV1, 1.52 fold enrichment (6-mer frequency, TF over GST control).

AAACCA: the binding signal in the assay with FEV is 1.22 fold enrichment (6-mer frequency, TF over GST control); with ETV5, 1.15 fold enrichment (6-mer frequency, TF over GST control); in the assay with HSF1 it was 1.09 fold enrichment (6-mer frequency, TF over GST control); in the assay with SPIC, 1.16 fold enrichment (6-mer frequency, TF over GST control); with ELF4, 1.2 fold enrichment (6-mer frequency, TF over GST control); with ELK4, 1.26 fold enrichment (6-mer frequency, TF over GST control). Also, the binding signal with ETV2 was 1.14 fold enrichment (6-mer frequency, TF over GST control); in the assay with ELF3, 1.17 fold enrichment (6-mer frequency, TF over GST control); with CRX, 1.14 fold enrichment (6-mer frequency, TF over GST control); with ETV1, 1.09 fold enrichment (6-mer frequency, TF over GST control).

Source of the values: article PMC7862700, “An all-to-all approach to the identification of sequence-specific readers for epigenetic DNA modifications on cytosine”.
